# According to PubChem BioAssay (EPA / NIEHS):
# Records with an inconclusive call do not appear. Active and inactive are the calls of the source. The calls were made as follows: active = hit-call score of the fitted dose curve at least 0.9, where 1 is the maximum; inconclusive = response in the unintended direction; inactive = score below 0.9.
# Experiments:
# [1] = target: bovine Estrogen Receptor (ER), ESR1 (gene 407238) (UniProt P49884); assay: NVS_NR_bER: NovaScreen (NVS) Nuclear Receptor Binding Assay for bovine Estrogen Receptor (ER) (AID 2283345);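 also: actives lower the bound radioligand count which means they displace the ER ligand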
# Sequence of bovine Estrogen Receptor (ER), ESR1 (gene 407238) (P49884 whole entry, looked up): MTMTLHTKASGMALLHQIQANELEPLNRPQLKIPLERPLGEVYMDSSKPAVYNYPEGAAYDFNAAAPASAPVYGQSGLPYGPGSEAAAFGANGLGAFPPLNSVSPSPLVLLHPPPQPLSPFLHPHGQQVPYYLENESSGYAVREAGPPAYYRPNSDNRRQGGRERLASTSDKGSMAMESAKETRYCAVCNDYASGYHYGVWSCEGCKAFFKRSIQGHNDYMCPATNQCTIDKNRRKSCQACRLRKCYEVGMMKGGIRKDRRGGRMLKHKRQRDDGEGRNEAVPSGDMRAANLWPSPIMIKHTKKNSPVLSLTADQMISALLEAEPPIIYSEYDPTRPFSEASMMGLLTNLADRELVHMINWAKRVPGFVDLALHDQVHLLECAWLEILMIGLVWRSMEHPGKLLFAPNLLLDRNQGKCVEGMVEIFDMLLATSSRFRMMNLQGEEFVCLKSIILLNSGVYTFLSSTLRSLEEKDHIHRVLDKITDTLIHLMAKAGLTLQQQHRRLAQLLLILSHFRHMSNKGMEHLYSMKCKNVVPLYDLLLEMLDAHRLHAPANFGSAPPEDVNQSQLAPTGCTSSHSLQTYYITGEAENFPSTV
# Outline: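 Displacement of a radioligand from estrogen receptor in bovine uterine membrane preparations; scintillation signal taken at 18 hours, DMSO as baseline. Single-concentration duplicates (25 uM) preceded concentration-response follow-up of actives.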
# [2] = target: Estrogen receptor (Homo sapiens) (UniProt P03372); assay: NVS_NR_hER: NovaScreen (NVS) Nuclear Receptor Binding Assay for human Estrogen Receptor (ER) (AID 2283348)
# Sequence of Estrogen receptor (Homo sapiens) (P03372 whole entry, looked up, the tested form may be a part): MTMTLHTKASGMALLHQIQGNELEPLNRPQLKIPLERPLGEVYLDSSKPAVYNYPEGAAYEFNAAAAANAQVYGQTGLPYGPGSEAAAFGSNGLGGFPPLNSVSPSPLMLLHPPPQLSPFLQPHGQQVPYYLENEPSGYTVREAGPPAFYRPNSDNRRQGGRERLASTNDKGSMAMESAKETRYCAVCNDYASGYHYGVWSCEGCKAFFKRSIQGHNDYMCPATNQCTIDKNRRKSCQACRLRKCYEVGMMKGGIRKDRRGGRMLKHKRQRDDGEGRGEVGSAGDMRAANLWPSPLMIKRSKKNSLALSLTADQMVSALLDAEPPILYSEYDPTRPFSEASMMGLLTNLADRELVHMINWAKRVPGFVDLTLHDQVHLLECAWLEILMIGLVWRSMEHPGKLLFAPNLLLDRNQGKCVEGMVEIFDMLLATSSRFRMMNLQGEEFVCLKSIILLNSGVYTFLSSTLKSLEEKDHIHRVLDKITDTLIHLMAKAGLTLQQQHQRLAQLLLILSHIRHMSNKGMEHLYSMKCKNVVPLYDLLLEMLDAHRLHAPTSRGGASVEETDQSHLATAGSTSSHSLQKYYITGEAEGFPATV
# Outline: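 Radioligand competitive displacement binding to estrogen receptor from MCF7 extract, cell-free; 18 h after dosing, scintillation read-out. Primary screen in duplicate at 25 uM; actives followed up in concentration series; loss of signal vs DMSO.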
# [3] = target: Estrogen receptor (Homo sapiens) (UniProt P03372); assay: OT_ER_ERaERa_1440: Odyssey Thera (OT) 24-hour HEK293T Protein-Complementation Assay for Estrogen Receptor-alpha/-alpha Homodimer (AID 2283349);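 also: hits raise fluorescence above DMSO for agonists and antagonists alike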
# Outline: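 HEK293T cells stably expressing the human ER alpha ligand-binding domain (aa 310-547) as a homodimer PCA were dosed for 24 hours. Fluorescence intensity was read by laser scanning cytometry, and gain of signal was fitted relative to DMSO vehicle.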
# [4] = target: Estrogen receptor (Homo sapiens) (UniProt P03372); assay: OT_ER_ERaERa_0480: Odyssey Thera (OT) 8-hour HEK293T Protein-Complementation Assay for Estrogen Receptor-alpha/-alpha Homodimer (AID 2283351);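 also: rise in fluorescence from reassembled reporter fragments on ERα LBD homodimer in nucleus or whole cell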
# Outline: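 Binding reporter in which dimerisation of ERα LBD (aa 310-547) fusions reconstitutes a fluorescent reporter in HEK293T cells. Compounds incubated 8 h; mean fluorescence intensity increase versus DMSO scored.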
# [5] = target: Estrogen receptor (Homo sapiens) + Estrogen receptor beta (Homo sapiens) (UniProt P03372+Q92731); assay: OT_ER_ERaERb_0480: Odyssey Thera (OT) 8-hour HEK293T Protein-Complementation Assay for Estrogen Receptor-alpha/-beta Heterodimer (AID 2283352)
# Sequence of Estrogen receptor (Homo sapiens) + Estrogen receptor beta (Homo sapiens) (P03372 whole entry, looked up, the tested form may be a part): as above
# Sequence of Estrogen receptor (Homo sapiens) + Estrogen receptor beta (Homo sapiens) (Q92731 whole entry, looked up, the tested form may be a part): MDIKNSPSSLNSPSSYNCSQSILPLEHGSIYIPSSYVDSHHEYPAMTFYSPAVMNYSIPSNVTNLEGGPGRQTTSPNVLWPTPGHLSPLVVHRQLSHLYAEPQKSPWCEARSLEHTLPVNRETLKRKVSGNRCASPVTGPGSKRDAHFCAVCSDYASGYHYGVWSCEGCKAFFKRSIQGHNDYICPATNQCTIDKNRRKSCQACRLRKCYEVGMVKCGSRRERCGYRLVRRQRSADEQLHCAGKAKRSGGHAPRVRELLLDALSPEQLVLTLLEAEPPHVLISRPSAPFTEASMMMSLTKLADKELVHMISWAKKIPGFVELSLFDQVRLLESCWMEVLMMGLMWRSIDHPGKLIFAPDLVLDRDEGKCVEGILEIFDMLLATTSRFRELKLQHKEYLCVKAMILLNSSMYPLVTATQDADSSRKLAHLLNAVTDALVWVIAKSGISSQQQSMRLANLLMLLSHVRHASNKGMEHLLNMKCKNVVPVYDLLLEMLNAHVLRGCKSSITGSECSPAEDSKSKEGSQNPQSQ
# Outline: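 HEK293T cells expressing ER-alpha/ER-beta LBD fusions to complementary reporter fragments were dosed with compound for 8 hours. Heterodimer formation was read as increased nuclear (agonist) or nuclear plus cytoplasmic (antagonist) mean fluorescence intensity versus DMSO vehicle.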
# [6] = target: Androgen Receptor/SRC-1 Co-activator, AR (gene 367) (UniProt P10275); assay: OT_AR_ARSRC1_0960: Odyssey Thera (OT) 16-hour HEK293T Protein-Complementation Assay for Androgen Receptor/SRC-1 Co-activator (AID 2283353);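 also: actives raise the signal above DMSO so potency reflects increased AR and SRC-1 complex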
# Sequence of Androgen Receptor/SRC-1 Co-activator, AR (gene 367) (P10275 whole entry, looked up, the tested form may be a part): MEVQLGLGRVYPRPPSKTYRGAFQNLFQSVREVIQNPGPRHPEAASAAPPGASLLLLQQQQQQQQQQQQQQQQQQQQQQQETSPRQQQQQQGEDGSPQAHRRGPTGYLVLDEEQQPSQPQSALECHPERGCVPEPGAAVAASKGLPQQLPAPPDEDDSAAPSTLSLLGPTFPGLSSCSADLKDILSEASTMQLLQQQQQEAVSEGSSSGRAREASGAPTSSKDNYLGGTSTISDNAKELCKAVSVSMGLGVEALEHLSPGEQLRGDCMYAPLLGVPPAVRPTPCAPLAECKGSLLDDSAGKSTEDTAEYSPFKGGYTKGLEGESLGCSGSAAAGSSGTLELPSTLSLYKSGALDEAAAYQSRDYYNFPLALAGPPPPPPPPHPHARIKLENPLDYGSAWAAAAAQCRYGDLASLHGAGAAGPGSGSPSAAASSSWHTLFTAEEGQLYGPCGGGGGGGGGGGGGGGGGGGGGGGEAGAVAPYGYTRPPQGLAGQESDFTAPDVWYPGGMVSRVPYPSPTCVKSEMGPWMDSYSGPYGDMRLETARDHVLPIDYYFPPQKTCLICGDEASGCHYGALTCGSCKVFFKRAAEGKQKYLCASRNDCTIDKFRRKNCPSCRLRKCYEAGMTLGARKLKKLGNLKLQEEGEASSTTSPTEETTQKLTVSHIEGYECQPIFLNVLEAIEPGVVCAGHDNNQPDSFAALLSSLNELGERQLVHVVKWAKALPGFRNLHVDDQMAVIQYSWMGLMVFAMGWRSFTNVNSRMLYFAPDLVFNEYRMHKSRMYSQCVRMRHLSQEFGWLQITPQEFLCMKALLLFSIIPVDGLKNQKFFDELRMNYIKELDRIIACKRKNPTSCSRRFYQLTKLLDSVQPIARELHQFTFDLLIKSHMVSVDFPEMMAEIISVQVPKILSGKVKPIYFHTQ
# Outline: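 Interaction of AR with SRC-1 was followed by YFP fragment complementation in HEK293T cells after 16 h of dosing. Gain of nuclear-over-cytoplasmic 488 nm fluorescence against DMSO controls defined activity.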
# [7] = target: Androgen Receptor/SRC-1 Co-activator, AR (gene 367) (UniProt P10275); assay: OT_AR_ARSRC1_0480: Odyssey Thera (OT) 8-hour HEK293T Protein-Complementation Assay for Androgen Receptor/SRC-1 Co-activator (AID 2283354);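 also: hits raise the complementation signal above DMSO so AC50 marks enhancers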
# Outline: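 HEK293T cells stably expressing AR and SRC-1 fused to Venus YFP fragments, imaged 8 h after dosing. Complementation fluorescence scored as nuclear/cytoplasmic ratio at 488 nm in at least 400 cells per image; gain fitted versus DMSO.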
# NCBI gene 100848466 = assay: NVS_NR_bPR: NovaScreen (NVS) Nuclear Receptor Binding Assay for bovine Progextron Receptor (PR) (AID 2283343);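 as to AC50: actives lower bound radioligand signal below DMSO meaning displacement of the label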
# Outline: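 Bovine uterine membrane preparation; radioligand displacement read by scintillation counting 18 h after dosing. Primary screen single concentration, 25 uM, in duplicate; actives followed up in concentration series. Signal loss versus DMSO baseline.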
smiles,measurement,setting,value
O=C(Cc1ccccc1)c1ccccc1,outcome,[1],inactive
same,outcome,[2],inactive
same,outcome,[3],inactive
same,outcome,[4],inactive
O=[N+]([O-])c1c(Cl)c(Cl)cc(Cl)c1Cl,outcome,[1],inactive
C=CC(=O)OCCCCCC(C)C,outcome,[1],inactive
same,outcome,[2],inactive
same,outcome,[3],inactive
same,outcome,[4],inactive
same,outcome,[5],inactive
same,outcome,[6],inactive
same,outcome,[7],inactive
CCCCCCCCCCCCCCCC[n+]1ccccc1,outcome,[1],inactive
C[C@]12CCC(=O)C[C@@H]1CC[C@@H]1[C@@H]2CC[C@]2(C)[C@@H](O)CC[C@@H]12,outcome,NCBI gene 100848466,inactive
ClCC(Cl)CCl,outcome,NCBI gene 100848466,inactive
same,outcome,[1],inactive
COP(=S)(OC)Oc1ccc(Sc2ccc(OP(=S)(OC)OC)cc2)cc1,outcome,[1],inactive
same,AC50,[2],1730 nM (active)
same,outcome,[3],inactive
same,outcome,[4],inactive
same,outcome,[5],inactive
same,outcome,[6],inactive
same,outcome,[7],inactive
ClC1=C(Cl)[C@]2(Cl)[C@H]3[C@H]([C@H]4C=C[C@H]3C4)[C@@]1(Cl)C2(Cl)Cl,outcome,[1],inactive
same,outcome,[2],inactive
C[C@]12CC[C@H](O)CC1=CC[C@@H]1[C@@H]2CC[C@]2(C)C(=O)CC[C@@H]12,AC50,[1],3160 nM (active)
CCC[CH2][Sn]([CH2]CCC)([CH2]CCC)[O]C(=O)c1ccccc1,outcome,[1],inactive
same,AC50,[2],2940 nM (active)
same,outcome,[3],inactive
same,outcome,[4],inactive
Clc1ccc(COC(Cn2ccnc2)c2ccc(Cl)cc2Cl)cc1 (centres undefined),AC50,[1],700 nM (active)
same,outcome,[3],inactive
same,outcome,[4],inactive
COP(=S)(OC)Oc1cc(Cl)c(Br)cc1Cl,outcome,[1],inactive
same,outcome,[2],inactive
NNC(=S)NN,outcome,[1],inactive
same,outcome,[2],inactive
same,outcome,[3],inactive
same,outcome,[4],inactive
CCOC(=O)/C=C(C)/C=C/C[C@@H](C)CCCC(C)C,outcome,[1],inactive
same,outcome,[2],inactive
O=C(O)C(F)(F)C(F)(F)C(F)(F)C(F)(F)C(F)(F)C(F)(F)C(F)(F)C(F)(F)C(F)(F)C(F)(F)F,AC50,NCBI gene 100848466,23100 nM (active)
CCOP(=S)(OCC)SCSP(=S)(OCC)OCC,outcome,[1],inactive
same,outcome,[2],inactive
same,outcome,[3],inactive
same,AC50,[4],6960 nM (active)
same,AC50,[5],10700 nM (active)
Clc1ccc(C2(Cn3cncn3)CC(Br)CO2)c(Cl)c1 (centres undefined),outcome,[1],inactive
same,outcome,[2],inactive
same,outcome,[3],inactive
same,outcome,[4],inactive
same,outcome,[5],inactive
C(=NC1CCCCC1)=NC1CCCCC1,outcome,[1],inactive
NC(=O)O,outcome,[1],inactive
same,outcome,[3],inactive
same,outcome,[4],inactive
C[C@H]1CCCC(=O)CCC/C=C/c2cc(O)cc(O)c2C(=O)O1,AC50,[1],11.9 nM (active)
same,AC50,[2],2.45 nM (active)
same,AC50,[3],460 nM (active)
same,AC50,[4],291 nM (active)
same,AC50,[5],55.8 nM (active)
same,outcome,[6],inactive
same,outcome,[7],inactive
O=[N+]([O-])c1ccc2c3c(cccc13)CC2,outcome,[1],inactive
COC(=O)c1sccc1S(=O)(=O)NC(=O)Nc1nc(C)nc(OC)n1,outcome,[1],inactive
same,outcome,[2],inactive
same,outcome,[3],inactive
same,outcome,[4],inactive
same,outcome,[5],inactive
